Reference: PubChem BioAssay AID1159580 (chemical genetic matrix, 2015)
Hit rate of the full screen: of about 5,500 compounds, about 2,000 (36%) were called active. Roughly 18% stayed inconclusive and do not appear here. No stated cut-off is given here; in the data, active means normalized growth mostly below about 0.91 (no sharp cut-off); inconclusive means no clear call, values can overlap the other calls; inactive means mostly above about 0.92. This is one part of the list.

Experiment: chemical genetic growth profiling, strain panel (AID 1159580);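 further: tested at 20 µM; growth read once vehicle control cultures reached saturation at 30 °C; 1 = growth at the plate median or of vehicle wells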
Conditions: S. cerevisiae deletion strains, growth OD
[1] = locus YDR150W, strain NUM1, stronger effect = lower value
[2] = locus YMR307W, strain GAS1, stronger effect = lower value
[3] = locus YPL055C, strain LGE1, stronger effect = lower value

Measured: normalized growth

C[C@]12C=CC(=O)C=C1CC[C@H]1[C@@H]3C[C@@H](O)[C@](O)(C(=O)CO)[C@@]3(C)C[C@H](O)[C@@]12F
inactive: locus YAL040C, strain CLN3, stronger effect = lower value 1.02 | locus YCL061C, strain MRC1 (second series), stronger effect = lower value 1.01 | [1] 1 | locus YDR363W, strain ESC2, stronger effect = lower value 1.05 | locus YER002W, strain NOP16, stronger effect = lower value 1.01 | locus YGR078C, strain PAC10, stronger effect = lower value 1 | [2] 1.02 | locus YNL128W, strain TEP1, stronger effect = lower value 1.01 | locus YNL153C, strain GIM3, stronger effect = lower value 1 | locus YNL175C, strain NOP13, stronger effect = lower value 1 | locus YNL197C, strain WHI3, stronger effect = lower value 0.987 | locus YNL224C, strain SQS1, stronger effect = lower value 1.01 | locus YOR083W, strain WHI5 (second series), stronger effect = lower value 1.01 | [3] 1.03

CSCCC(NC=O)C(=O)NC(CC(C)C)C(=O)NC(Cc1ccccc1)C(=O)O (centres undefined)
inactive: locus YAL013W, strain DEP1, stronger effect = lower value 1.01 | locus YAL021C, strain ccr4, stronger effect = lower value 1.01 | locus YAL026C, strain drs2, stronger effect = lower value 1 | locus YAL030W, strain snc1, stronger effect = lower value 1 | locus YBL061C, strain skt5, stronger effect = lower value 1 | locus YBR009C, strain hhf1, stronger effect = lower value 1 | locus YBR021W, strain FUR4, stronger effect = lower value 0.998 | locus YBR023C, strain chs3, stronger effect = lower value 1 | locus YBR171W, strain sec66, stronger effect = lower value 0.998 | locus YBR229C, strain ROT2, stronger effect = lower value 1 | locus YBR231C, strain swc5, stronger effect = lower value 0.997 | locus YBR279W, strain paf1, stronger effect = lower value 1.01 | locus YCL011C, strain gbp2, stronger effect = lower value 1 | locus YCL016C, strain dcc1, stronger effect = lower value 1 | locus YCL029C, strain bik1, stronger effect = lower value 0.983 | locus YCL061C, strain MRC1, stronger effect = lower value 1.01 | locus YCL069W, strain vba3, stronger effect = lower value 1.01 | locus YCR088W, strain abp1, stronger effect = lower value 0.999 | locus YDL005C, strain med2, stronger effect = lower value 0.988 | locus YDL035C, strain GPR1, stronger effect = lower value 0.999 | locus YDL040C, strain nat1, stronger effect = lower value 1 | locus YDL074C, strain BRE1, stronger effect = lower value 1.03 | locus YDL101C, strain DUN1, stronger effect = lower value 1.02 | locus YDL134C, strain PPH21, stronger effect = lower value 0.996 | locus YDL185W, strain tfp1, stronger effect = lower value 0.994 | locus YDL192W, strain arf1, stronger effect = lower value 0.994 | locus YDR001C, strain nth1, stronger effect = lower value 1 | locus YDR069C, strain doa4, stronger effect = lower value 1 | locus YDR101C, strain arx1, stronger effect = lower value 1 | locus YDR137W, strain rgp1, stronger effect = lower value 1.01 | [1] 1.01 | locus YDR159W, strain sac3, stronger effect = lower value 1 | locus YDR162C, strain NBP2, stronger effect = lower value 1 | locus YDR195W, strain ref2 0.97 | locus YDR297W, strain sur2, stronger effect = lower value 0.99 | locus YDR318W, strain mcm21, stronger effect = lower value 1.01 | locus YDR334W, strain swr1, stronger effect = lower value 1.01 | locus YDR335W, strain msn5, stronger effect = lower value 1 | locus YDR388W, stronger effect = lower value 1 | locus YDR392W, strain spt3, stronger effect = lower value 1.01 | locus YDR502C, strain sam2, stronger effect = lower value 1 | locus YEL003W, strain gim4, stronger effect = lower value 1 | locus YEL037C, strain rad23, stronger effect = lower value 1.01 | locus YEL061C, strain CIN8 (second series), stronger effect = lower value 1.02 | locus YEL061C, strain CIN8, stronger effect = lower value 1.01 | locus YER015W, strain faa2, stronger effect = lower value 1 | locus YER016W, strain bim1, stronger effect = lower value 1 | locus YER110C, stronger effect = lower value 1.01 | locus YER111C, strain swi4, stronger effect = lower value 1 | locus YER155C, strain BEM2 (second series), stronger effect = lower value 0.995 | locus YER155C, strain BEM2, stronger effect = lower value 1.01 | locus YER167W, strain BCK2, stronger effect = lower value 0.995 | locus YFR010W, strain ubp6, stronger effect = lower value 1 | locus YGL078C, strain dbp3, stronger effect = lower value 0.99 | locus YGL086W, strain mad1, stronger effect = lower value 1 | locus YGL167C, strain pmr1, stronger effect = lower value 1 | locus YGL173C, strain kem1, stronger effect = lower value 1.01 | locus YGL227W, strain vid30, stronger effect = lower value 0.992 | locus YGL240W, strain doc1, stronger effect = lower value 1 | locus YGL248W, strain PDE1, stronger effect = lower value 1.01 | locus YGL253W, strain hxk2, stronger effect = lower value 0.995 | locus YGR135W, strain pre9, stronger effect = lower value 1 | locus YGR252W, strain gcn5, stronger effect = lower value 1.01 | locus YHR013C, strain ard1, stronger effect = lower value 1 | locus YHR027C, strain rpn1, stronger effect = lower value 0.986 | locus YHR030C, strain SLT2, stronger effect = lower value 0.998 | locus YHR079C, strain IRE1 (second series), stronger effect = lower value 1 | locus YHR094C, strain hxt1, stronger effect = lower value 1 | locus YHR129C, strain ARP1, stronger effect = lower value 1.01 | locus YHR142W, strain chs7, stronger effect = lower value 1.01 | locus YHR200W, strain rpn10, stronger effect = lower value 0.98 | locus YIL066C, strain RNR3, stronger effect = lower value 0.996 | locus YIL073C, strain SPO22, stronger effect = lower value 1.01 | locus YIL125W, strain kgd1, stronger effect = lower value 0.998 | locus YIR030C, strain dcg1, stronger effect = lower value 0.99 | locus YJL092W, strain hpr5, stronger effect = lower value 0.993 | locus YJL095W, strain BCK1 (second series), stronger effect = lower value 1 | locus YJL095W, strain BCK1, stronger effect = lower value 1.03 | locus YJL115W, strain asf1, stronger effect = lower value 1.01 | locus YJL129C, strain trk1, stronger effect = lower value 1 | locus YJL134W, strain LCB3, stronger effect = lower value 1 | locus YJL154C, strain vps35, stronger effect = lower value 1 | locus YJL164C, strain tpk1, stronger effect = lower value 1.01 | locus YJL166W, strain qcr8, stronger effect = lower value 1.03 | locus YJL168C, strain set2, stronger effect = lower value 1.01 | locus YJL187C, strain SWE1 (second series), stronger effect = lower value 1.04 | locus YJL187C, strain SWE1, stronger effect = lower value 0.999 | locus YJR043C, strain POL32, stronger effect = lower value 0.992 | locus YJR075W, strain HOC1, stronger effect = lower value 1.02 | locus YKL009W, strain mrt4, stronger effect = lower value 1.01 | locus YKL068W, stronger effect = lower value 0.996 | locus YKL085W, strain MDH1 (second series), stronger effect = lower value 0.995 | locus YKL085W, strain MDH1, stronger effect = lower value 0.995 | locus YKL160W, strain elf1, stronger effect = lower value 1.01 | locus YKL190W, strain CNB1, stronger effect = lower value 1.01 | locus YKR001C, strain vps1, stronger effect = lower value 0.992 | locus YKR026C, strain gcn3, stronger effect = lower value 0.994 | locus YKR091W, strain srl3, stronger effect = lower value 1.01 | locus YLL001W, strain dnm1, stronger effect = lower value 1 | locus YLL026W, stronger effect = lower value 0.996 | locus YLL041C, strain sdh2, stronger effect = lower value 1.01 | locus YLR027C, strain aat2, stronger effect = lower value 0.988 | locus YLR039C, strain RIC1, stronger effect = lower value 1 | locus YLR058C, strain SHM2, stronger effect = lower value 1.02 | locus YLR102C, strain apc9, stronger effect = lower value 1 | locus YLR221C, strain rsa3, stronger effect = lower value 0.998 | locus YLR258W, strain gsy2, stronger effect = lower value 1.02 | locus YLR262C, strain YPT6 (second series), stronger effect = lower value 1.02 | locus YLR262C, strain YPT6, stronger effect = lower value 1.05 | locus YLR268W, strain sec22, stronger effect = lower value 1 | locus YLR320W, strain mms22, stronger effect = lower value 0.998 | locus YLR330W, strain CHS5, stronger effect = lower value 1.01 | locus YLR342W, strain FKS1 (second series), stronger effect = lower value 1.01 | locus YLR342W, strain FKS1, stronger effect = lower value 1 | locus YLR357W, strain rsc2, stronger effect = lower value 0.971 | locus YLR370C, strain arc18, stronger effect = lower value 1 | locus YLR371W, strain rom2, stronger effect = lower value 1.01 | locus YLR384C, strain iki3, stronger effect = lower value 1 | locus YLR418C, strain cdc73, stronger effect = lower value 0.998 | locus YML016C, strain PPZ1, stronger effect = lower value 1 | locus YML032C, strain rad52, stronger effect = lower value 0.998 | locus YML120C, strain ndi1, stronger effect = lower value 1.01 | locus YML124C, strain tub3, stronger effect = lower value 1 | locus YMR058W, strain fet3, stronger effect = lower value 1 | locus YMR078C, strain ctf18, stronger effect = lower value 1 | locus YMR125W, strain sto1, stronger effect = lower value 0.993 | locus YMR129W, stronger effect = lower value 1 | locus YMR205C, strain PFK2, stronger effect = lower value 1 | locus YMR223W, strain ubp8, stronger effect = lower value 1 | locus YMR231W, strain pep5, stronger effect = lower value 0.977 | [2] 1.05 | locus YNL067W, strain RPL9B, stronger effect = lower value 1.03 | locus YNL071W, strain lat1, stronger effect = lower value 1 | locus YNL209W, strain ssb2, stronger effect = lower value 1.01 | locus YNL233W, strain BNI4, stronger effect = lower value 1.02 | locus YNL248C, strain rpa49, stronger effect = lower value 1 | locus YNL250W, strain rad50, stronger effect = lower value 1.01 | locus YNL271C, strain bni1, stronger effect = lower value 0.996 | locus YNL298W, strain CLA4, stronger effect = lower value 1 | locus YNL307C, strain MCK1, stronger effect = lower value 1 | locus YNL322C, strain KRE1 (second series), stronger effect = lower value 0.996 | locus YNR049C, strain mso1, stronger effect = lower value 0.998 | locus YNR052C, strain pop2, stronger effect = lower value 1 | locus YOL006C, strain TOP1, stronger effect = lower value 1.06 | locus YOL012C, strain htz1 0.872 | locus YOL147C, strain pex11, stronger effect = lower value 1 | locus YOR001W, strain rrp6, stronger effect = lower value 1.01 | locus YOR061W, strain CKA2, stronger effect = lower value 0.997 | locus YOR069W, strain VPS5, stronger effect = lower value 1 | locus YOR070C, strain gyp1, stronger effect = lower value 1.02 | locus YOR080W, strain dia2, stronger effect = lower value 0.99 | locus YOR083W, strain WHI5, stronger effect = lower value 1 | locus YOR106W, strain vam3, stronger effect = lower value 1.01 | locus YOR136W, strain idh2, stronger effect = lower value 1.01 | locus YOR144C, strain elg1, stronger effect = lower value 0.987 | locus YOR184W, strain ser1, stronger effect = lower value 0.986 | locus YOR265W, strain rbl2, stronger effect = lower value 1.01 | locus YOR270C, strain vph1, stronger effect = lower value 1.03 | locus YOR290C, strain snf2, stronger effect = lower value 1.01 | locus YOR316C, strain cot1, stronger effect = lower value 1 | locus YPL051W, strain arl3, stronger effect = lower value 0.996 | [3] 1.01 | locus YPL078C, strain atp4, stronger effect = lower value 1 | locus YPL106C, strain sse1, stronger effect = lower value 0.99 | locus YPL240C, strain hsp82, stronger effect = lower value 0.999 | locus YPR119W, strain clb2, stronger effect = lower value 1 | locus YPR141C, strain kar3, stronger effect = lower value 0.985 | locus YPR163C, strain tif3, stronger effect = lower value 1 | locus YPR167C, strain met16, stronger effect = lower value 0.994 | strain wtn01, stronger effect = lower value 0.986
